Measured values published in PubChem BioAssay (NCATS).
Results filed as inconclusive are left out. A number with no mark means an inactive call. Active and inactive are the calls of the source. The call rests on the fitted dose curve; in most records, active means well fitted inhibition curve with a large enough effect; inconclusive means small, poorly fitted or top-dose-only effect; inactive means flat fitted curve, though single readings scatter.
On the % scale 0 is the no-effect control and ±100 the full control effect; potency means the concentration at half of the fitted maximal effect.

The compounds below were run on CRL-7250 (assay: Cytotoxic Profiling of Annotated Libraries Using Quantitative High-Throughput Screening (AID 1296008; further: nearly all actives have a fitted effect of over 60% in size)). Details: Five cell lines viability, CellTiter-Glo ATP luminescence, 48-72 h; max response: hits give low values.
Summary of the method: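 Cells exposed to compounds for 48 or 72 hr at 37 degrees Celsius. Viability read as ATP-coupled luminescence with CellTiter-Glo after 10 min at room temperature.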
`C[CH2][Hg][S]c1ccccc1C(=O)O` was tested, and the Potency was 16800 nM (active).
In the case of `CN1C(=O)N(c2ccc(C#N)c(C(F)(F)F)c2)C(=O)[C@]1(CO)c1ccccc1`, the outcome was “inactive”.
`C=C1[C@@H]2CC[C@@]3(C)[C@H](c4ccoc4)OC(=O)C[C@]13O[C@H]1CC(=O)C(C)(C)[C@H](C(OC(C)=O)C(=O)OC)[C@]12C` (stereo not given in full) was tested, and the outcome was “inactive”.
In the case of `C[C@@H]1C(=O)O[C@H]2[C@H](O)[C@@]34[C@@H]5OC(=O)[C@@]3(O[C@@H]3OC(=O)[C@@H](O)[C@@]34[C@H](C(C)(C)C)[C@H]5O)[C@@]12O`, the max response was -6.45%.
For `COC(=O)C1(C)CCC(O)C2(C)c3c(O)cc(C(C)C)cc3C(O)C(OC(C)=O)C12` (stereo not given), the outcome was “inactive”.
With `CN1C(=O)c2ccccc2NC(=O)C1Cc1ccccc1` (stereo not given) the max response was 3.07%.
`CCC(C)(OC(C)=O)C(=O)O[C@H]1[C@H](OC(C)=O)C[C@@H]2[C@@](C)([C@@H]3C[C@H]4C=CO[C@H]4O3)[C@H](C)C[C@H](OC(C)=O)[C@@]2(COC(C)=O)[C@@]12CO2` (stereo not given in full) was tested, and the outcome was “inactive”.
`CCN1C[C@]2(COC(=O)c3ccccc3N3C(=O)C[C@H](C)C3=O)CC[C@H](OC)[C@@]34[C@@H]5C[C@H]6[C@H](OC)[C@@H]5[C@](O)(C[C@@H]6OC)[C@](O)([C@@H](OC)[C@H]23)[C@@H]14` showed a max response of -0.686%.
In the case of `CO[C@H]1[C@H](O)[C@H](O[C@H]2CC[C@]3(C)C4CC[C@]5(C)[C@H](C6=CC(=O)OC6)CC[C@]5(O)C4CC[C@@H]3C2)O[C@@H](C)[C@@H]1O` (stereo not given in full), the Potency was 25.2 nM (active).
With `N#CC(OC1OC(COC2OC(CO)C(O)C(O)C2O)C(O)C(O)C1O)c1ccccc1` (stereo not given) the outcome was “inactive”.
Compound `COc1cc(C(=O)O[C@H]2[C@@H]3C=CO[C@@H](O[C@@H]4O[C@H](CO)[C@@H](O)[C@H](O)[C@H]4O)[C@@H]3[C@@]3(CO)O[C@@H]23)ccc1O` has a max response of -1.79%.
`CC1=C2C[C@H]3[C@@H](CC=C4C[C@@H](O)CC[C@@]43C)[C@@H]2CC[C@]12O[C@@H]1C[C@H](C)CN[C@H]1[C@H]2C` showed a max response of 0.632%.
`CCC(C)(C#N)O[C@@H]1O[C@H](CO)[C@@H](O)[C@H](O)[C@H]1O` (stereo not given in full) showed a max response of -24.5%.
For `C1=C2CCCN[C@H]2[C@@H]2C[C@H]1[C@H]1CCCCN1C2`, the outcome was “inactive”.
In the case of `CCCCCCn1c(=O)c(C(=O)Nc2ccc(C(=O)OCCC)cc2)c(O)c2ccccc21`, the max response was 0.836%.
`C=C[C@H]1CN2CC[C@H]1C[C@@H]2[C@@H](O)c1ccnc2ccccc12` showed a max response of -1.31%.
`OCCCCC#Cc1cncc(OC[C@@H]2CCN2)c1` was tested, and the outcome was “inactive”.
`COC(=O)N1CCN(C(=O)Cc2ccc(Cl)c(Cl)c2)[C@@H](CN2CCCC2)C1` gave a max response of -2.38%.
With `COC1=CC(=O)O[C@@H](CCc2ccccc2)C1` the outcome was “inactive”.
`CN1[C@H]2C[C@H](OC(=O)[C@H](CO)c3ccccc3)C[C@@H]1[C@@H](O)C2` gave a max response of -1.08%.
In the case of `CCc1[nH]c2ccc(OC)cc2c1CCN(C)C`, the max response was 2.45%.
In the case of `COc1cc2c(cc1OC)[C@@]13CCN4CC5=CCO[C@H]6CC(=O)N2[C@H]1[C@H]6[C@H]5C[C@H]43`, the max response was -0.912%.
With `COC1C(O)C(OC2CCC3(C=O)C(CCC4C3CCC3(C)C(C5=CC(=O)OC5)CCC43O)C2)OC(C)C1OC1OC(CO)C(O)C(O)C1O` (stereo not given) the Potency was 172 nM (active).
In the case of `Cc1cccc(NC(=O)N[C@@H]2N=C(c3ccccc3)c3ccccc3N(C)C2=O)c1`, the outcome was “inactive”.
For `COc1cc(C)[nH]c(=O)c1CNC(=O)c1c(C)n([C@H](C)C2CCOCC2)c2ccccc12`, the outcome was “inactive”.
